Values joined by “and” are separate entries in the source; they are usually repeats but may differ in a detail not shown here. Identical values can stand only once. The campaign covered roughly 73,000 compounds. About 350 (0.48%) were called active. About 17% were inconclusive and are not listed. The call rests on the fitted dose curve; in most records, active means well fitted activation curve with a large enough effect in the main read-out, with a control signal flat (not every such curve was filed as active); inconclusive means small, poorly fitted or top-dose-only effect, or a change in a side signal; inactive means no such curve, though single readings can be large or run the other way; reference of the percent scale not stated here. The entries come from a sample that favours actives as a whole. Where a structure was tested more than once in an assay, its records may differ in their call.
Columns and labels:
[1] = qHTS Assay for Agonists of the Thyroid Stimulating Hormone Receptor; settings: HEK293-CNG-TSHR cells, membrane potential dye, cAMP; measured here: parental cells max response
Text: (§1) NIH Chemical Genomics Center [NCGC]
(§2) NIH Molecular Libraries Screening Centers Network [MLSCN]
(§3) PI Name: Dr. Marvin Gershengorn, NIH
(§4) Thyroid Stimulating Hormone Receptor
(§5) TSH is an alpha/beta heterodimeric glycoprotein hormone secreted from the anterior pituitary gland which belongs to the glycoprotein hormone family. The actions of TSH are mediated by a seven-transmembrane receptor, which upon TSH binding couples preferentially to the G-alpha (s) protein (Gs), resulting in activation of adenylate cyclase and increase in cyclic adenosine 3', 5' monophosphate (cAMP). The TSH receptor (THSR) is mainly expressed in thyroid follicular cells and regulates their growth and function. Recombinant TSH is used to activate TSHR in patients with thyroid cancer receiving thyroid hormone suppression therapy and to screen for residual tumor after surgery, but it is expensive and must be administered intramuscularly. An orally active small molecule TSHR agonist would serve as an invaluable research tool for studying TSHR pharmacology and physiology, and would have multiple advantages in therapeutic settings. However, no selective small molecule agonist of the TSH receptor exists, and no small molecule screen for TSHR agonists has ever been reported.
(§6) This cell based assay utilized a cyclic nucleotide gated ion channel (CNG) as a biosensor for cAMP induction by potential TSHR agonists.
(§7) HEK 293 cells stably expressing the TSHR as well as a modified CNG were purchased from BD biosciences. Stimulation of cAMP production causes the CNG to open and subsequent membrane depolarization to occur. A fluorescent membrane potential dye (BD biosciences) was utilized to detect cAMP stimulation in TSHR cells.
(§8) The cells were maintained in DMEM medium (Invitrogen) containing 10 % FBS (Hyclone), 100 units/ml Penicillin, 100 ug/ml Streptomycin (Invitrogen), and 250 ug/ml Geneticin (Invitrogen) and 1 ug/ml Puromycin (Invitrogen) at 37C in 5% CO2. HEK 293 cells expressing CNG but without TSHR (parental cells) were used in concert to control for compounds signaling through endogenous receptors and targets of HEK 293 cells.
(§9) NCGC Assay Protocol Summary:
(§10) High Throughput Screening. Freshly passaged cells (TSHR or parental) were dispensed into 1536-well assay plates at 4 ul/well in DMEM containing phenol red (Invitrogen), 10% FCS (Hyclone), and 100 units/ml Penicillin, 100 ug/ml Streptomycin (Invitrogen) and incubated at 37 C with 5% CO2 for 20 to 36 hrs before the robotic screening. The screen was initiated by addition of 4 ul/well membrane potential dye containing 100 uM RO 20-1724 (Sigma Aldrich), followed by 60 min incubation at room temperature to allow for dye equilibration across the cell membrane. 23 nl/well compound or control was then added to the assay plates, which were incubated for additional 30 min before reading a Envision fluorescence plate reader (Perkin Elmer) in bottom-read mode for fluorescence intensity (emission at 590 nm).
(§11) Keywords: Thyroid-stimulating hormone TSH, TSHR, TSHR agonist, quantitative high throughput screening, qHTS, HTS, probe identification, CNG, cAMP, cyclic nucleotide gated ion channel PubChem

[2] = target: Thyrotropin receptor (Homo sapiens) (UniProt P16473); test: as above; settings: HEK293-CNG-TSHR cells (CNG channel as cAMP sensor), membrane potential dye, cAMP; series mostly up to 57.1 µM
Thyrotropin receptor (Homo sapiens), sequence (P16473 whole entry, looked up): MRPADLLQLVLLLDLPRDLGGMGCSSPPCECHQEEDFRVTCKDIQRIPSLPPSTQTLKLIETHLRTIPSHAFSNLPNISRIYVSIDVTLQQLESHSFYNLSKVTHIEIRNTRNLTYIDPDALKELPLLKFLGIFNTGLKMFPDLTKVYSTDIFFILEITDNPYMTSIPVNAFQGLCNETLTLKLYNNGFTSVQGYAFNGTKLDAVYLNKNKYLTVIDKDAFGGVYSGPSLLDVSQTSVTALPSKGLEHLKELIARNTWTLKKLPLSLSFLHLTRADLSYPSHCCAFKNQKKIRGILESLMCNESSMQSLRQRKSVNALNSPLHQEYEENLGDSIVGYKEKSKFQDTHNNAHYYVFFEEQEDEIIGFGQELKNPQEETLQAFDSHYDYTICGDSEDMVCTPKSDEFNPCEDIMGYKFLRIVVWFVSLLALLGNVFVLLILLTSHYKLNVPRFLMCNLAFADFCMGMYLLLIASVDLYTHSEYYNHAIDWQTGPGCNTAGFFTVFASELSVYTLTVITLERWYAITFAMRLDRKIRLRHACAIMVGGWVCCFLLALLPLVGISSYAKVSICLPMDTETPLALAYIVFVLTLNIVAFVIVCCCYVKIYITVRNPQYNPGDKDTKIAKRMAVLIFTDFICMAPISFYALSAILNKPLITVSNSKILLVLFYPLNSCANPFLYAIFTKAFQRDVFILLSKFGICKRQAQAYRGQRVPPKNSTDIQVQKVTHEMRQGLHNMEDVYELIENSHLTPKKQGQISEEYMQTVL
Text: as §1, §2, §3, §4, §5, §6, §7, §8, §9, §10, §11
Potency means the concentration at half of the fitted maximal effect.

| SMILES | activation [1] | Potency [2] |
| --- | --- | --- |
| C=CCN1C(=O)C2(C(C(=O)OCC)=C(N)Oc3c2c(=O)oc2ccccc32)c2ccccc21 (centres undefined) | -2.59% | 1000 nM (active) |
| C[C@]12CC[C@H](O)C[C@@H]1CC[C@H]1[C@H]2CC[C@]2(C)C(=O)CC[C@@H]12 | -0.6% and 8.47% and 0.887% | inactive |
| CN=C(NC#N)NCCSCc1nc[nH]c1C | 6.37% and -0.29% | inactive |
| C/C(=C\C=C/[C@@H](C)C(=O)O)[C@H]1CN[C@H](C(=O)O)[C@@H]1CC(=O)O | 10.5% | inactive |
| CCOC(=O)C1=C(C)OC(N)=C(C(=O)OC)C12C(=O)Nc1ccc(Br)cc12 (centres undefined) | 2.68% | inactive |
| CCOC(=O)CC1=C(C(=O)OCC)C2(C(=O)N1)C(C(=O)OC)=C(N)Oc1ccccc12 (centres undefined) | 2.69% | inactive |
| CN1[C@H]2CC(OC(=O)[C@@H](CO)c3ccccc3)C[C@H]1[C@H]1O[C@H]12 (some centres undefined) | 8.99% | inactive |
| CNCC[C@H](Oc1ccc(C(F)(F)F)cc1)c1ccccc1 | – | inactive and 126 nM (active) |
| Clc1ccc([C@@H]2C[C@H]3CC[C@@H]2N3)cn1 | 5.78% | inactive |
| Clc1cccc(Cl)c1Cl | 22.7% | inactive |
